Test system: Vero E6 infected with SARS-CoV-2
Test: inhibition of SARS-CoV-2 cytopathic effect; higher = more antiviral protection, active = above 15
Conditions: 48 h

Measured: inhibition of SARS-CoV-2 cytopathic effect

CC[C@H]1OC(=O)C[C@@H](O)[C@H](C)[C@@H](O[C@@H]2O[C@H](C)[C@@H](O[C@H]3C[C@@](C)(O)[C@@H](O)[C@H](C)O3)[C@H](N(C)C)[C@H]2O)[C@@H](CC=O)C[C@@H](C)C(=O)/C=C/C(C)=C/[C@@H]1CO[C@@H]1O[C@H](C)[C@@H](O)[C@@H](OC)[C@H]1OC
inactive: 1 nM -4.49% | 8.33 nM -1.15% | 100 nM -2.1% | 833.33 nM -0.46% | 10000 nM 4.02%

CC(=O)c1ccc(S(=O)(=O)NC(=O)NC2CCCCC2)cc1 [acetohexamide]
inactive: 1 nM -0.51% | 8.33 nM -0.35% | 100 nM -0.58% | 833.33 nM 0.37% | 10000 nM -0.22%

Cc1ccccc1C(=O)Nc1ccc(C(=O)N2CCCC(N(C)C)c3ccccc32)cc1 (stereo not given) [mozavaptan]
inactive: 1 nM 0.68% | 8.33 nM 1.45% | 100 nM 3.31% | 833.33 nM -0.56% | 10000 nM -5.53%

NC(=O)NC1NC(=O)NC1=O (stereo not given) [allantoin]
inactive: 1 nM -0.84% | 8.33 nM -1.51% | 100 nM -2.49% | 833.33 nM -1.11% | 10000 nM 1.18%

NCCc1cc[nH]n1 [betazole]
inactive: 1 nM 0.58% | 8.33 nM 1.07% | 100 nM 2.63% | 833.33 nM 0.04% | 10000 nM 0.97%

Oc1cc2c(cc1O)[C@@H]1c3ccc(O)c(O)c3OC[C@]1(O)C2 [hematoxylin]
inactive: 1 nM 1.9% | 8.33 nM 1.95% | 100 nM 0.48% | 833.33 nM 0.52% | 10000 nM 1.62%

CN(C)CCN1C(=O)c2cccc3cc(NC(N)=O)cc(c23)C1=O [unbs-5162]
inactive: 1 nM -0.12% | 8.33 nM 4.76% | 100 nM 2.53% | 833.33 nM 0.4% | 10000 nM -2.03%

O=C(O)C1=C[C@@H](O)[C@@H](O)[C@H](O)C1 [shikimic-acid]
inactive: 1 nM 2.18% | 8.33 nM 1.14% | 100 nM 0.89% | 833.33 nM 2.68% | 10000 nM 0.85%

COc1cc2c(N3CCN(C(=O)Nc4ccc(OC(C)C)cc4)CC3)ncnc2cc1OCCCN1CCCCC1 [tandutinib]
inactive: 1 nM -3.74% | 8.33 nM -4.22% | 100 nM -2.54% | 833.33 nM 0.88% | 10000 nM 0.92%

Clc1ccc(C(Cn2ccnc2)OCc2ccsc2Cl)c(Cl)c1 (stereo not given) [tioconazole]
inactive: 1 nM 6.75% | 8.33 nM -2.6% | 100 nM 5.03% | 833.33 nM -4.33% | 10000 nM -5.16%

C[N+]1(C)[C@@H]2CC[C@H]1C[C@@H](OC(=O)C(CO)c1ccccc1)C2 (stereo not given in full) [methylatropine-nitrate]
inactive: 1 nM 1.74% | 8.33 nM 2.06% | 100 nM 2.14% | 833.33 nM 4.12% | 10000 nM 3.88%

C[C@](N)(Cc1ccc(O)c(O)c1)C(=O)O [methyldopa]
inactive: 1 nM -0.96% | 8.33 nM 0.87% | 100 nM -0.52% | 833.33 nM -1.66% | 10000 nM 0.52%

O=C1C(Cl)=C(NCCN2CCOCC2)C(=O)c2ncccc21
inactive: 1 nM -0.37% | 8.33 nM 1.19% | 100 nM 1.71% | 833.33 nM 6% | 10000 nM -17.2%

Clc1cccc(Cl)c1CSc1nnc(-c2cnccn2)s1 [yoda-1]
inactive: 1 nM 1.9% | 8.33 nM 3.59% | 100 nM -0.57% | 833.33 nM 2.67% | 10000 nM 9.5%

Clc1ccc(C(Cn2ccnc2)OCc2csc3c(Cl)cccc23)c(Cl)c1 (stereo not given) [sertaconazole]
inactive: 1 nM 0.24% | 8.33 nM 1.06% | 100 nM -0.32% | 833.33 nM 1.68% | 10000 nM -2.97%

CSc1ccc(C(=O)/C=C/c2cc(C)c(OC(C)(C)C(=O)O)c(C)c2)cc1 [elafibranor]
inactive: 1 nM -1.98% | 8.33 nM 1.58% | 100 nM -1.18% | 833.33 nM 2.15% | 10000 nM 3.31%

Cc1ccnc(NS(=O)(=O)c2ccc(N)cc2)n1 [sulfamerazine]
inactive: 1 nM 2.3% | 8.33 nM 2.7% | 100 nM -1.58% | 833.33 nM -0.16% | 10000 nM -0.59%

CC(=O)[C@H]1CC[C@H]2[C@@H]3C[C@H](C)C4=CC(=O)CC[C@]4(C)[C@H]3[C@@H](O)C[C@]12C [medrysone]
inactive: 1 nM -0.04% | 8.33 nM 1.55% | 100 nM -1.22% | 833.33 nM 0.73% | 10000 nM 3.22%

CCCCCCCCCCOc1cc2c(O)c(C(=O)OCC)cnc2cc1OCC [decoquinate]
inactive: 1 nM -0.9% | 8.33 nM -0.75% | 100 nM -1.59% | 833.33 nM -0.59% | 10000 nM 2.03%

Source: the supplement of paper PMC13380429
